PubChem BioAssay (EPA / NIEHS)
Inconclusive results are not listed. Active and inactive are the calls of the source. Rule for the calls: active = hit-call score of the fitted dose curve at least 0.9, where 1 is the maximum; inconclusive = response in the unintended direction; inactive = score below 0.9.

These compounds were tested on xenobiotic metabolism (CYP1A1), CYP1A1 (gene 1543) (assay: CLD_CYP1A1_6hr: CellzDirect (CLD) Gene Expression Assay for xenobiotic metabolism (CYP1A1) at 6 hours (AID 2283661);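 for AC50: potency for transcript induction above DMSO vehicle baseline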).
Description: CLD_6hr is a cell-based, multiplexed-readout assay that uses hepatocyte, a human liver primary cell, with measurements taken at 6 hours after chemical dosing in a 96-well plate.CLD_CYP1A1_6hr is one of 16 assay component(s) measured or calculated from the CLD_6hr assay. It is designed to make measurements of mRNA induction, a form of inducible reporter, as detected with chemiluminescence signals by Quantitative Nuclease Protection Assay (qNPA) technology.Data from the assay component CLD_CYP1A1_6hr was analyzed at the endpoint, CLD_CYP1A1_6hr, in the positive analysis fitting direction relative to DMSO as the negative control and baseline of activity. Using a type of inducible reporter, gain-of-signal activity can be used to understand changes in the reporter gene as they relate to the gene CYP1A1. Furthermore, this assay endpoint can be referred to as a primary readout. To generalize the intended target to other relatable targets, this assay endpoint is annotated to the cyp intended target family, where subfamily is xenobiotic metabolism.
Human hepatocyte cultures were treated daily for two consecutive days with fresh dosing solutions containing appropriate concentrations of the 320 ToxCast chemicals (chemical identities were blinded to CellzDirect and other ToxCast collaborators), vehicle control (0.2% DMSO), and positive control inducers as summarized in Table 1. Due to the large number of treatment groups and chemicals examined, the ToxCast chemicals were divided into two groups (spanning two independent cultures of hepatocytes from separate donor preparations (Hu778: ToxCast plates 1 and 2; Hu776: ToxCast plates 3 and 4). Each preparation of human hepatocyte cultures was treated with respective vehicle control, medium only control, set of six positive controls/reference chemicals for the five hepatic receptor pathways, and a subset of eight of the ToxCast chemicals (indoxacarb, pyrithiobac-sodium, norflurazon, cyhalofop-butyl, methomyl, thiram, acetochlor, and propiconazole). These replicate data, coupled with internal replicates designed within the blinded ToxCast chemical library, provided additional data to evaluate interindividual differences between hepatocyte preparations and their potential impact on chemical profiles.Cell morphology and integrity were evaluated using phase-contrast microscopy as an indicator of hepatocyte cell health (Tyson & Green, 1987). Cultures for each treatment group (i.e., media, vehicle [0.2% DMSO], positive control inducers [multiple concentrations], and the ToxCast chemicals [multiple concentrations]) were observed and cell morphology was assessed relative to vehicle control cultures at each harvest time point (0, 6, 24, or 48 h). […] Images were evaluated at the conclusion of the study to assess changes in cell integrity and account for the effects of chemical exposure on uncharacteristic changes in concentration-dependent gene expression profiles. The results from these determinations of apparent cytotoxicity were annotated (yes/no) alongside the corresponding qNPA data for reference.At the conclusion of each treatment period, hepatocyte cultures (96-well) were washed with 1 volume of HBSS, lysed by addition of 25 ul ArrayPlate lysis buffer (HTG, Tucson, AZ), and 70 ul/well of Denaturation Oil, denatured by incubation at 95C for 10 min, and frozen at approximately -70C until analysis by nuclease protection assay (qNPA) (Roberts et al., 2007). For qNPA analysis, cell lysates were thawed at 50C for approximately 30 min, qNPA probes were added, and samples were incubated at 95C for 10 min to begin the detection process by denaturing the target RNA, dissociating the duplexes and secondary structure hybridization. At the conclusion of the hybridization period, S1 nuclease reagent was added to each sample to digest all nonprotected nucleotides at 50C for 60-90 min. […]

| Structure (SMILES) | outcome | AC50 |
| --- | --- | --- |
| O=C(O)CCCOc1ccc(Cl)cc1Cl | inactive |  |
| COc1nn(CSP(=S)(OC)OC)c(=O)s1 |  | 1.25 µM (active) |
| COc1cc(OC)nc(NC(=O)NS(=O)(=O)c2cc(NC=O)ccc2C(=O)N(C)C)n1 | inactive |  |
| CCOC1Oc2ccc(OS(C)(=O)=O)cc2C1(C)C (stereo not given) |  | 3.97 µM (active) |
| CC1(C)C(C=C(Cl)Cl)C1C(=O)OC(C#N)c1ccc(F)c(Oc2ccccc2)c1 (stereo not given) |  | 20 µM (active) |
| CCc1ccc(C(=O)NN(C(=O)c2cc(C)cc(C)c2)C(C)(C)C)cc1 |  | 7.56 µM (active) |
| CCOCN(C(=O)CCl)c1c(C)cccc1CC | inactive |  |
| COP(=S)(OC)Oc1ccc(SC)c(C)c1 |  | 5.13 µM (active) |
| CC(C)(C)C(O)C(Oc1ccc(Cl)cc1)n1cncn1 (stereo not given) |  | 1.55 µM (active) |
| CNC(=O)CSP(=S)(OC)OC |  | 0.275 µM (active) |
| CC1(c2ccc(Oc3ccccc3)cc2)OC(=O)N(Nc2ccccc2)C1=O (stereo not given) | inactive |  |
| O=C(O)C(F)(F)C(F)(F)C(F)(F)C(F)(F)C(F)(F)C(F)(F)C(F)(F)F | inactive |  |
| CCS(=O)(=O)c1cccnc1S(=O)(=O)NC(=O)Nc1nc(OC)cc(OC)n1 | inactive |  |
| N#CN | inactive |  |
| Cc1[nH]c(=O)n(C(C)(C)C)c(=O)c1Cl |  | 20 µM (active) |
| CCCN(CCOc1c(Cl)cc(Cl)cc1Cl)C(=O)n1ccnc1 |  | 0.0868 µM (active) |
| ClC1C(Cl)C(Cl)C(Cl)C(Cl)C1Cl (stereo not given) | inactive |  |
| COP(=S)(OC)Oc1ccc([N+](=O)[O-])cc1 |  | 2.88 µM (active) |
| Clc1ccccc1-c1nnc(-c2ccccc2Cl)nn1 | inactive |  |
| CC(C)OC(=O)Nc1cccc(Cl)c1 |  | 3.3 µM (active) |

| Structure (SMILES) | outcome | AC50 |
| --- | --- | --- |
| COP(=O)(OC)OC=C(Cl)Cl |  | 1.9 µM (active) |
| CC(C)N(C(=O)COc1nnc(C(F)(F)F)s1)c1ccc(F)cc1 | inactive |  |
| CN1CSC(=S)N(C)C1 | inactive |  |
| O=C(O)COc1ccc(Cl)cc1Cl |  | 0.459 µM (active) |
| Oc1ccc(Cl)cc1Cc1ccccc1 | inactive |  |
| O=C(Nc1ccccc1)Nc1cnns1 |  | 1.87 µM (active) |
| COC(=O)c1ccccc1CS(=O)(=O)NC(=O)Nc1nc(OC)cc(OC)n1 |  | 20 µM (active) |
| N#Cc1c(Cl)c(Cl)c(Cl)c(C#N)c1Cl |  | 36.8 µM (active) |
| CC(C)(C)C(O)/C(=C\c1ccc(Cl)cc1Cl)n1cncn1 (stereo not given) |  | 1.89 µM (active) |
| COC(=O)c1ccccc1S(=O)(=O)NC(=O)N(C)c1nc(C)nc(OC)n1 |  | 20 µM (active) |
| O=[N+]([O-])/N=C1\NCCN1Cc1ccc(Cl)nc1 | inactive |  |
| COC(=O)c1ccccc1S(=O)(=O)NC(=O)Nc1nc(C)nc(OC)n1 |  | 20 µM (active) |
| CNC(=O)Oc1ccccc1OC(C)C | inactive |  |
| O=[N+]([O-])c1c(Cl)c(Cl)c(Cl)c(Cl)c1Cl | inactive |  |
| C[C@H]1[C@H](c2ccc(Cl)cc2)SC(=O)N1C(=O)NC1CCCCC1 | inactive |  |
| O=S(=O)(O)C(F)(F)C(F)(F)C(F)(F)C(F)(F)C(F)(F)C(F)(F)C(F)(F)C(F)(F)F | inactive |  |
| CNC(=O)/C=C(\C)OP(=O)(OC)OC | inactive |  |
| CCOc1nc(NC)nc(NC(=O)NS(=O)(=O)c2ccccc2C(=O)OC)n1 | inactive |  |
| Cc1cc(C)nc(NC(=O)NS(=O)(=O)c2ccccc2C(=O)OC2COC2)n1 | inactive |  |
| CCN(CC)C(=O)SCc1ccc(Cl)cc1 | inactive |  |
